Assay outcomes: PubChem, National Center for Advancing Translational Sciences (NCATS)
Many of the other results were omitted from the sample, so hits are more common in it than they were.
Pf Dd2 inh: inhibitors of Plasmodium falciparum Dd2 growth; Potency, µM (doses to about 28.9 µM), for inactives: at the highest dose activity, negative = inhibition, usual class: inhibitors; P. falciparum Dd2 growth, SYBR Green, 72 h; hit rate 4.3% among 120,000; active = well fitted inhibition curve with a large enough effect;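 note: plate controls were DMSO vehicle for no effect and reference drug for full effect; nearly all actives have a fitted effect of over 65% in size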
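Readout: SYBR Green fluorescence, 485 nm excitation, 535 nm emission, after ~16 h lysis at 37C. Before that, Dd2-infected red cells (2.5% hematocrit) grew 72 h with compound, 29 uM top final concentration.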
* = called active by the depositor; i = inactive; [ ] = another dose, or the depositor's remark. Potency is the fitted concentration of half-maximal effect.

SMILES	Pf Dd2 inh
O=C(NCC1Cn2cccc2C(=O)N1Cc1ccccc1)C1CCC1 (stereo not drawn)	1%
COc1ccc(C(=O)N2CCC3(CC2)COc2ccccc2C(=O)N3)cc1	2.2µM*
CNC(=O)N1CCCC(Cc2ncc(C)n2C(C)C)C1 (stereo not drawn)	-12%
COC(=O)c1ccccc1NC(=O)c1cc2c(s1)-c1ccccc1OC2	19%
COc1cc(C2c3c(oc4ccc(F)cc4c3=O)C(=O)N2c2nc(C)c(C)s2)cc(OC)c1OC (stereo not drawn)	17%
COCCCNC(=O)Cn1c(=O)n(Cc2ccc(C(=O)NCc3ccc(C)cc3)cc2)c(=O)c2ccccc21	-4%
O=C(Nc1ccccc1)c1ccc(Cn2ccn3nc4c(c3c2=O)CCCC4)cc1	-15%
COC(=O)CNC(=O)c1nc(-c2ccc(F)cc2)c2ccccn12	-12%[44.1 µM]
CCc1ccc(C(=O)N2CCC(Cc3nc(-c4ccc(F)cc4)no3)CC2)cc1	i
O=S(=O)(NCC(c1ccco1)N1CCOCC1)c1ccc(Br)cc1 (stereo not drawn)	18%
O=c1[nH]c(C2CCCN(Cc3ccc(Cl)cc3)C2)nc2ccc(F)cc12 (stereo not drawn)	8.9µM*
O=C(Cc1ccc(Cl)cc1)N[C@H]1[C@H](O)[C@H](O)C[C@@H]1c1ccc(C(F)(F)F)cc1	i
O=C(CSc1nc2c(c(=O)[nH]1)CN(Cc1ccc3c(c1)OCO3)CC2)Nc1ccccc1Cl	22%
CCOc1ccc(NC(=O)Nc2cc3c(cc2N2CCCCC2)n(C)c(=O)n3C)cc1	-15%
COc1cncc(CN2CC[C@@H]3OCC(=O)N(Cc4ccccc4)[C@H]3CC2)c1	-9%[44.1 µM]
COc1ccccc1C(CC(=O)NCC(C)C)c1cn(C)c2ccccc12 (stereo not drawn)	i
CNC(=O)[C@@H]1CN(C(=O)c2cc3cc(OC)ccc3[nH]2)C[C@H]1c1nc(C)no1	-23%
COC(=O)c1sccc1S(=O)(=O)N(CC(=O)NCc1ccc(C)cc1)c1ccc(C)cc1	i
CCOc1ccccc1NC(=O)c1c(NC(=O)c2ccccc2C)sc2c1CCC(C)C2 (stereo not drawn)	i
CCOc1cc(CNc2ccc(C(=O)O)cc2)ccc1OCc1ccccc1	6%
N[C@@H]1CC[C@H](C(=O)NCc2csc(N3CCCC3)n2)C1	11µM*
CN1CCN(c2nc3c(c(=O)[nH]2)CCN(Cc2ccccc2Br)CC3)CC1	i[5.79 µM]
O=C1c2c(nc(COc3cc(F)cc(F)c3)n2Cc2ccccc2)NCCN1Cc1ccccc1	-21%
CC1(C)C(=O)N(Cc2ccccc2)[C@H]2CN(Cc3cccc(OC(F)(F)F)c3)C[C@@H]2[S+]1(=O)[O-]	-12%
Cc1nc(CCNS(=O)(=O)c2ccc(Cl)c(C)c2)no1	i
SMILES	Pf Dd2 inh
CCOc1ccc(NC(=O)CC2C(=O)N(c3ccccc3)C(=O)N2CCc2sccc2C)cc1 (stereo not drawn)	i
CCN1CCCC2(Cc3ccccc3CN(C(=O)CCNC(C)=O)C2)C1 (stereo not drawn)	11%
CCc1ccc(C(=O)c2cnc3ccc(C)cc3c2S(=O)(=O)c2ccc(OC)cc2)cc1	11µM*
COc1ccc(CNC(=O)N2C[C@@H](C)[C@](O)(C(C)C)C2)cc1	-16%
COc1ccccc1NC(=O)Cn1c(=O)n(Cc2ccco2)c(=O)c2cccnc21	13%
O=C(C1c2ccccc2C(=O)N(c2ccccc2)C12CCCCC2)N1CCCC1 (stereo not drawn)	-2%
Cc1nnc2n1CCC(N(C)C(=O)c1ccsc1)CC2 (stereo not drawn)	i
CN1Cc2nc(-c3cccc(C(F)(F)F)c3)ccc2OCC1=O	1%[44.1 µM]
O=C(Nc1ccc(Oc2ccccc2)cc1)N[C@H]1CO[C@H]2[C@@H]1OC[C@@H]2n1nnnc1Oc1ccc(-n2ccnc2)cc1	-16%
Cn1cc(C(=O)NCC(=O)N2CCCCCCNC(=O)CC2c2ccccc2)cn1 (stereo not drawn)	28%
O=C(Cn1c(=O)n(-c2ccccc2)c(=O)c2ccc(C(=O)NCc3ccc4c(c3)OCO4)cc21)Nc1ccc(Br)cc1F	8.9µM*
CC(=O)c1cccc(NC(=O)CCS(=O)(=O)c2cc3c(cc2C)NC(=O)CO3)c1	-3%
CCc1cc(N2CCC3(CC2)CC(c2ccccc2)C(=O)N3C)nc(C)n1 (stereo not drawn)	6%
Cc1cccc(OCC(=O)N2CCC(c3n[nH]c(=O)n3Cc3ccc(F)cc3)CC2)c1	11µM*
CCN(CC)CCNC(=O)C1CCCN(c2ncnc3onc(C)c23)C1 (stereo not drawn)	-9%
CCCN(C)C(=O)c1cn2cc(-c3cccc(Cl)c3)n(CC=C(C)C)c(=O)c2n1	13µM*
Cn1cnc(S(=O)(=O)N2CCC3(CC2)CC(OCC2CC2)CCO3)c1 (stereo not drawn)	0%
CCn1c2c(c(=O)n1-c1ccccc1)CCN(C(=O)c1cccc(N(C)C)c1)C2	i
CCOC(=O)c1c(SCC(=O)Nc2cc(Cl)cc(Cl)c2)nc(=O)[nH]c1C	-2%
Cc1ccc2c(C(=O)N(C)C)cnn2c1	8%[44.1 µM]
COc1ccc(NC(=O)CCSc2nc(-c3ccco3)cc(C(F)(F)F)n2)cc1	i
c1ccc(CN2CCCC3(CC(c4ccccn4)=NO3)C2)cc1 (stereo not drawn)	-4%
Cc1oc(-c2ccc(Cl)cc2)nc1CN1C(=O)CN=C(c2ccccc2)c2ccccc21	4%
O=C(CSc1nc(=O)n(CCN2CCOCC2)c2c1CCC2)Nc1ccc(F)cc1F	17%
COc1cccc(C(=O)N2CCC(N3C[C@H](O)C[C@H]3C(=O)N3CCc4ccccc4C3)CC2)c1	1.4µM*
SMILES	Pf Dd2 inh
O=c1[nH]c(C2CCN(Cc3cccs3)CC2)nc2ccc(F)cc12	-6%
CCOC(=O)C1CCCN(C(=O)c2[nH]c3ccccc3c2Sc2ccc(Cl)cc2)C1 (stereo not drawn)	-18%
Cc1nc(CC2CCN(C(=O)c3ccco3)CC2)n[nH]1	9%
COc1cc(F)c(CN2CC[C@@](O)(C3CC3)[C@H](C)C2)cc1OC	i
O=C(NCc1ccc(F)c(Cl)c1)c1cc2n(n1)CC(c1ccc(Cl)cc1)OC2 (stereo not drawn)	2%
CC(=O)NCCC(=O)N1CCOc2c(O)cc(-c3cccc(Cl)c3)cc2C1	i
Cc1ccc(S(=O)(=O)c2cn(Cc3ccccc3)c3cc(N4CCCC4)c(F)cc3c2=O)cc1C	10µM*
CN1CCC(N2C[C@@H]3C[C@H]2C(=O)N(Cc2ccc(OC(F)(F)F)cc2)c2ccccc2O3)CC1	10µM*
CC(C)CC(=O)Nc1ccc2c(c1)CCC(=O)N2CC(C)C	i
CCc1ccccc1NC(=O)C1=CC(c2ccc3c(c2)OCO3)=NS(=O)(=O)N1C	4%
COCCOc1cc(C)c2c(c1C)C[C@H](C(C)C(=O)N1CCCCC1)CC2 (stereo partly drawn)	-7%[44.1 µM]
O=C(CSc1nccn1Cc1ccco1)Nc1cc(C(F)(F)F)ccc1Cl	i
CC(C)(C)OC(=O)N1CCC(c2c(C(=O)NCc3ccco3)cnn2-c2ccc(F)cc2)CC1	7.9µM*
COc1ccc(-c2cc3ccc(O)c(CN4CCOCC4)c3oc2=O)cc1	11µM*
COC(=O)c1cc2n(n1)CCN(C(=O)c1cc(CC(C)C)[nH]c(=O)n1)C2	0%
Cc1ccc(CNC(=O)c2ccc3c(c2)CN(Cc2ccc(N(C)C)cc2)CCO3)cc1	-28%
CCOC(=O)c1c(NC(=O)c2ccc(Br)cc2)sc2c1CCCC2	1%
Cc1ccc(C)c(Cn2c(-c3cccc(Cl)c3)nc(C)c(CCO)c2=O)c1	-12%
COc1cc(OC)c(NC(=O)c2cn(C)c(=O)c3cc(OC)c(OC)cc23)cc1Cl	15%
COc1ccc(C(=O)N2CCC(c3nn(-c4ccc(Cl)cc4)c(=O)[nH]3)CC2)cc1	-14%
O=C(Nc1ccc(-c2nnc3n2CCCC3)cc1)c1ccc2ccccc2n1	1µM*
COCCN1C(=O)c2cccn2CC1CNC(=O)Nc1cccc(C)c1 (stereo not drawn)	-12%
CN1CCN(Cc2cnn(-c3cccc(Cl)c3)c2)CC1CCO (stereo not drawn)	14µM*
COc1ccc2nc(C[C@@H]3C[C@@H](C(C)C)[C@H](CNC(=O)NC4CCCCC4)C=C3C)[nH]c2c1	i
CC(C)(C)C(=O)NC1CC(=O)N(c2ccc3c(c2)OCCO3)C1 (stereo not drawn)	35%
